Measured values taken from PubChem BioAssay (NCI).
The panel holds about 83,000 compounds, 20% with a hit somewhere; the sample as a whole holds those more often.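 For each line, cells grew in 96-well plates with the test compound present at a single concentration for 48 hours.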 Activity calls are given as the source filed them. The calls were made as follows: active = growth percent below 10; inactive = the rest.

What follows are compounds tested on TK-10 renal (assay: NCI-60 one-dose screen, 48 h (100 = growth as untreated, 0 = no growth, -100 = all killed)). Settings: 10 µM unless noted.
With `O=C(Nc1ccc(CN2CCOCC2)c(C(F)(F)F)c1)c1nc2ccc3[nH]ncc3c2c2c1CCCC2` the growth was 104% (inactive).
With `CC(C)[C@H]1CCC2=C3CC[C@]45OC(=O)[C@@]6(CCC(C)(C)C[C@H]64)CC[C@@]5(C)[C@]3(C)CC[C@@]21C` the growth was 101% [100 µM] (inactive).
`Cc1ccc2c(c1)/C(=N\N=C/c1cn(C(C)C)c3ccccc13)C(=O)N2` was tested, and the growth was 81.4% (inactive).
For `COc1ccc(C(=O)c2nccc3cc(OC)c(OC)cc23)cc1OC`, the growth was 132% (inactive).
In the case of `Nc1cc(C(=O)O)[nH]c(=S)n1`, the growth is reported as 93.4% (inactive).
In the case of `CC1(C)CC[C@]2(C(=O)O)CC[C@]3(C)C(=CC[C@@H]4[C@@]5(C)C/C(=C/c6cccnc6)[C@H](O)C(C)(C)[C@@H]5CC[C@]43C)[C@@H]2C1`, the growth is reported as 1.87% [100 µM] (active).
In the case of `ClC1=C(Cl)C(Cl)=C(Cl)C1=Cc1ccccc1`, the growth is reported as -36.3% (active).
With `CCCCC(CCCCCC(CCCC)C1NC(C)Cc2cc(OC)c(OC)cc21)C1NC(C)Cc2cc(OC)c(OC)cc21` (stereo not drawn) the growth was -94.5% (active).
With `COc1ccccc1S(=O)Nc1ccccc1` (stereo not drawn) the growth was 101% (inactive).
For `Cc1cnc(N)nc1OCC(C)(C)CNC(=O)c1cccc(-c2ccc(S(=O)(=O)Nc3ccc4c(c3)N(C(=O)C3CC3)CCC4)cc2)c1`, the growth was 76.6% (inactive).
For `C=C(C)[C@@H]1CC[C@]2(COC(=O)c3ccccc3C(=O)O)CC[C@]3(C)[C@H](CC[C@@H]4[C@@]5(C)CC[C@H](OC(=O)c6ccccc6C(=O)O)C(C)(C)[C@@H]5CC[C@]43C)[C@@H]12`, the growth was 21.8% [100 µM] (inactive).
For `Cc1cc(N2CCCCCC2)nc(N2CCN(CC(=O)Nc3ccc4c(ccn4Cc4ccccc4)c3)CC2)n1`, the growth was 83.4% (inactive).
For `CC1(C)C(=O)/C(=C\c2cccnc2)C[C@]2(C)[C@H]3CC[C@@H]4[C@H]5[C@H](C(=O)/C=C/c6cccnc6)CC[C@]5(C(=O)O)CC[C@@]4(C)[C@]3(C)CC[C@@H]12`, the growth was -89.5% [100 µM] (active).
In the case of `CCN(CC)CCSC(=O)C(O)(c1ccccc1)C1CCCC1` (stereo not drawn), the growth is reported as 120% (inactive).
With `O=C(NNc1ccc(-c2ccccc2)nn1)c1ccccc1` the growth was 107% (inactive).
`Cc1cc2c(C(C)C)c(O)c(O)c(C=NCc3ccoc3)c2c(O)c1-c1c(C)cc2c(C(C)C)c(O)c(O)c(C=NCc3ccco3)c2c1O` was tested, and the growth was 45.8% (inactive).
With `c1ccc(-c2nnc(-c3c[nH]c4ncccc34)s2)cc1` the growth was 124% (inactive).
In the case of `Cc1ccc(-c2cc(-c3ccc(C)cc3)nc(NCCNc3ccnc4cc(Cl)ccc34)n2)cc1`, the growth is reported as -49.2% (active).
For `Cn1cc(-c2noc(C(=O)c3cn(C)c4ncccc34)n2)c2ccccc21`, the growth was 26.5% (inactive).
In the case of `Cc1cc(NN=C(c2ccc(O)cc2)c2ccc(O)cc2)c([N+](=O)[O-])cc1[N+](=O)[O-]`, the growth is reported as 51.4% (inactive).
For `O=C(C[n+]1ccn(CC(OCc2ccc(Cl)cc2Cl)c2ccc(Cl)cc2Cl)c1)c1ccc(F)cc1` (stereo not drawn), the growth was -46.1% (active).
`COc1cc(-c2nc(SCCC(C)C)nc(Nc3ccc(S(N)(=O)=O)cc3)c2C#N)cc(OC)c1OC` was tested, and the growth was 50% (inactive).
`CC(C)=CCC[C@](C)(O)[C@H]1CC[C@]2(C)[C@@H]1CC[C@@H]1[C@@]3(C)CC[C@H](OC(=O)CCC(=O)O)C(C)(C)[C@@H]3CC[C@]12C` was tested, and the growth was 49.6% [100 µM] (inactive).
With `C=C(C)[C@@H]1CC[C@]2(C)[C@H](CC[C@@H]3[C@@H]([C@@](C)(O)CCC=C(C)C)CC[C@]32C)[C@@]1(C)CCC(=O)O` the growth was 18.1% [100 µM] (inactive).
`O=C(CCN1CCCCC1)c1ccc2ccccc2c1` was tested, and the growth was 94.5% (inactive).
In the case of `O=C(N/N=C/c1c(Cl)cccc1Cl)c1cccc(Nc2ccnc(C(F)(F)F)c2)c1`, the growth is reported as 90.8% (inactive).
For `CCc1ccc(C2=C/C(=C/c3ccccc3)C(=O)N2CCc2ccc(S(N)(=O)=O)cc2)cc1`, the growth was 122% (inactive).
For `COc1cc2c(cc1OCCCCCOc1ccc(-n3c(C)nc4ccccc4c3=O)cc1)N=C[C@@H]1CCCN1C2=O`, the growth was -28.2% (active).
In the case of `CCN(CCO)CCC(=O)c1ccc([N+](=O)[O-])cc1`, the growth is reported as 99.8% (inactive).
`COc1c(B(O)O)cccc1-c1nc2ccc3[nH]ncc3c2c2c1CCC2` was tested, and the growth was 36.4% (inactive).
With `Cc1ccc(-c2cc(O)c(-c3ccc(C)cc3C)cc2O)c(C)c1` the growth was 79.1% (inactive).
With `C=C(C)[C@@H]1CC[C@]2(c3ncc(C)o3)CC[C@]3(C)[C@H](CC[C@@H]4[C@@](C)(CCC#N)[C@H](C(=C)C)CC[C@]43C)[C@@H]12` the growth was -90.6% [100 µM] (active).
`Nc1nc(Nc2ccccc2)c2ncn(Cc3ccc4c(c3)OCO4)c2n1` was tested, and the growth was 63.3% (inactive).
`CC(=O)OC[C@]12CC[C@@H](C(=O)CBr)[C@@H]1[C@H]1CC[C@@H]3[C@@]4(C)CCCNC(C)(C)[C@@H]4CC[C@@]3(C)[C@]1(C)CC2` was tested, and the growth was -92.4% [100 µM] (active).
With `C[C@@H]1C[C@H]2C(=O)O[C@@H](C)[C@H](NC(=O)[C@H](Cc3cc(F)cc(F)c3)NC(=O)Nc3ccc(Cl)cc3F)C(=O)N3C[C@H](O)C[C@H]3C(=O)N3CCN(C)C[C@H]3C(=O)N[C@@H](C)C(=O)N2C1` the growth was 91.7% (inactive).
In the case of `COC(=O)C(=Cc1ccccc1[N+](=O)[O-])C(=O)OC`, the growth is reported as 14.7% (inactive).
With `CC1Cc2c(Cl)ncnc2N(C)c2ccc(Cl)cc21` (stereo not drawn) the growth was 11.2% (inactive).
In the case of `CC1(C(=O)O)CCC(N)(C(=O)O)C1(C)C` (stereo not drawn), the growth is reported as 101% (inactive).
